RORgamma inh – blocks mouse ROR gamma transcriptional activity. actives 5.4% (n = 310,000). AID 2551. Potency, µM (titrated, usually from 53.6 µM), without a hit: at the top dose activity change, negative = inhibition, actives largely listed as inhibitors. P51450. Drosophila S2 Gal4-RORgamma UAS-luciferase reporter, 20 h; further: nearly all actives have a fitted effect of over 60% in size
Target sequence (P51450 whole entry, looked up, the tested form may be a part): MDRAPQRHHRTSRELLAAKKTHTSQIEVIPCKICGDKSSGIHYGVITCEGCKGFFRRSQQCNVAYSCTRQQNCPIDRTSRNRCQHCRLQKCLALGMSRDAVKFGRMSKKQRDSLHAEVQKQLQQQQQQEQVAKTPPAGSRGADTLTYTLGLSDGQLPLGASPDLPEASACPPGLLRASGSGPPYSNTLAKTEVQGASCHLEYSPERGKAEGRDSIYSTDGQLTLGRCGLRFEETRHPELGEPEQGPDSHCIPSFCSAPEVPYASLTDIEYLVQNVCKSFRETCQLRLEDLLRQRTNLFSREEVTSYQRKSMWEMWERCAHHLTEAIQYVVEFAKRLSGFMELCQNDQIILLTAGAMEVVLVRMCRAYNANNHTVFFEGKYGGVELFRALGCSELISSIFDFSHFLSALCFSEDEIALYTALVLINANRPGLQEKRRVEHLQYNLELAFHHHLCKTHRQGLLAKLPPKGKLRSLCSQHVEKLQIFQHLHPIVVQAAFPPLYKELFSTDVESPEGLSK
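Schneider cells (Drosophila), stable Gal4 DBD–ROR gamma + UAS-luc; 1 hr cmpd preincubation; Cu2+ induction 700 uM final; 20 hr ambient; luminescence.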
Gal4-VP16 FLuc – Gal4-VP16 reporter inhibition counter-screen; Potency, µM (top dose mostly 53.6 µM), without a hit: at the top dose activity, negative = inhibition, most hits filed as inhibitors; Drosophila S2 Gal4-VP16 UAS-luciferase, luminescence, 20 h; actives 3.5% (n = 310,000);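 further: Gal4-VP16 expression switched on by copper sulfate through the metallothionein promoter; nearly all actives have a fitted effect of over 50% in size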
TDP1 inh – inhibitors of human tyrosyl-DNA phosphodiesterase TDP1 | Q9NUW8 | actives 0.28% (n = 350,000) | recombinant TDP1, AlphaScreen DNA substrate cleavage | Potency, µM (top dose mostly 130 µM), for inactives: top-dose activity change, negative = inhibition, hits mostly inhibitors; further: nearly all actives have a fitted effect of over 40% in size
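Signal: AlphaScreen proximity between streptavidin donor and anti-FITC acceptor beads on intact substrate. Reaction: Tdp1 1 nM, substrate 15 nM final, 5 min RT after 15 min compound preincubation.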
DT40 TDP1 no CPT – qHTS for Inhibitors of human tyrosyl-DNA phosphodiesterase 1 (TDP1): qHTS in cells in absence of CPT | DT40 Tdp1-/- hTDP1 cells, no CPT, ATP luminescence, 48 h | Potency, µM (highest dose often 46.2 µM), for the others: at the highest dose activity change, negative = growth inhibition, most hits filed as inhibitors | actives 15% (n = 420,000); further: nearly all actives have a fitted effect of over 55% in size
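Stably hTDP1-transfected Tdp1-null chicken DT40 cells were treated with library compounds minus camptothecin and grown for at least 48 hr at 37 °C, after which cellular ATP was quantified by luminescence.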
DT40 TDP1 CPT – DT40-hTDP1 cell growth loss with CPT. actives 12% (n = 420,000). chicken DT40 Tdp1-/-;hTDP1 cells + 20 nM CPT, ATP luminescence, 48 h. AID 686979. Potency, µM (highest dose often 46.2 µM), for inactives: top-dose activity change, negative = growth inhibition, usual class: inhibitors; further: nearly all actives have a fitted effect of over 55% in size
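Chicken DT40 Tdp1-/- cells complemented with human TDP1, 400 cells/well, exposed to compounds plus 20 nM camptothecin for at least 48 h at 37 C; viability read as ATP content by CellTiter-Glo luminescence.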
The depositor's hits bear a star; ? = inconclusive; · = no result shown; ! = not active in a repeat; [ ] = another dose, or the depositor's remark. Sampled rows, rich in hits. Any-hit rate of the full collection: about 19%. The call rests on the fitted dose curve; in most records, active means well fitted curve in the direction sought with a large enough effect; inconclusive means small, poorly fitted or top-dose-only effect, or another doubt; inactive means no such curve, though single readings can be large; an effect the other way counts as inactive or inconclusive. On the % scale 0 is the no-effect control and ±100 the full control effect; potency means the concentration at half of the fitted maximal effect.

SMILES	RORgamma inh	Gal4-VP16 FLuc	TDP1 inh	DT40 TDP1 no CPT	DT40 TDP1 CPT
CCN(CC)CCCNC(=O)C1CCC(CNS(=O)(=O)c2ccc(Cl)cc2)CC1 (stereo not given)	16%	-3%	·	-4%	?
COc1ccc(NC(=O)C2CC(=O)N(c3ccccc3C)C2)c(OC)c1 (stereo not given)	-1%	-8%	·	1%	5%
COc1ccc(-c2ccc(-c3noc(-c4ccc(OC)c(OC)c4)n3)c(OC)n2)cc1	-12%	-1%	-1%	·	·
CCOc1cccc2sc(NC(=O)CCS(=O)(=O)c3ccccc3)nc12	-19%	-12%	1%	8.2µM*	8.2µM*
O=C(CC(CC(=O)c1ccc(Br)cc1)c1cccnc1)c1ccc(Br)cc1	?	-11%	·	15µM*	15µM*
Cc1ccc(N(CC(=O)NCCc2ccc(Cl)cc2)S(=O)(=O)c2c(C)noc2C)cc1	?	6%	1%	15µM*	23µM*
CSc1ccccc1C(=O)C1CCCN(Cc2c(C)n(C)n(-c3ccccc3)c2=O)C1 (stereo not given)	5%	-1%	0%	29µM*	?
CC(=O)c1c(COC(=O)c2ccccc2)nc2ccccc2[n+]1[O-]	-37%	-20%	7%	-6%	-26%
COc1ccc(CNc2cc(C)nc3ccc(OC)cc23)cc1	2%	2%	12%	21µM*	?
CCCCN1C(=O)C2(OCCCO2)c2cccc(C)c21	7%	6%	·	-18%	1%
Cc1cc(S(=O)(=O)Nc2nc(CN3CCOCC3)nc3sc4c(c23)CCC4)cc(C)c1C	·	·	-12%	-7%	-10%
C#CCOC(=O)Nc1cnccc1C(F)(F)F	-3%	0%	5%	0%	-4%
Cc1ccc(NC(=O)c2ccc3snnc3c2)cc1Cl	·	·	5%	-16%	-10%
CCN1C(=O)/C(=C\C(=O)c2cccs2)c2cc(Br)ccc21	?	?	8%	15µM*	13µM*
Cc1cc(C(=O)N2CCN(c3ccccc3O)CC2)c(C)o1	·	·	7%	-11%	1%
Cc1ccccc1OCCCCn1c(CO)nc2ccccc21	-37%	-4%[10 µM]	3%	10µM*	9.2µM*
COCCN(CCOC)S(=O)(=O)c1ccc(C(=O)Nc2ccc(S(=O)(=O)Nc3nccc(C)n3)cc2)cc1	20%	-2%	3%	4%	-11%
CC(C(=O)c1ccc(Br)cc1)[n+]1cccc2ccccc21 (stereo not given)	?	-16%	·	9.2µM*	10µM*
CCCCN(C)S(=O)(=O)c1ccc(C(=O)Nc2nnc(-c3cccs3)o2)cc1	0.32µM*	0.89µM*	9%	·	·
Cc1ccc(C(=O)NNc2ncnc3c2cnn3C)cc1	-42%	-2%	1%	-6%	4%
C[C@H]1CNC(=O)C(=O)N1C[C@H](Cc1ccc(O)cc1)NC(=O)CC12CC3CC(CC(C3)C1)C2	-9%	2%	·	1%	0%
COc1ccc(COc2cc(-c3cccc(OC)c3)nc3ccc(NC(C)=O)cc23)cc1	-7%	1%	-1%	-19%	-19%
S=C(c1cccs1)N1CCCC1	25%[0.365 µM]	·	1%	-8%	-6%
Cc1cc(C)n2nc(SCc3ccccc3)nc2n1	33%	-1%	3%	-24%	-17%
Cc1ccc(CN(Cc2cccn2-c2nnc(N3CCCC3=O)s2)C(=O)Nc2ccccc2C(F)(F)F)cc1	·	·	5%	?	?
SMILES	RORgamma inh	Gal4-VP16 FLuc	TDP1 inh	DT40 TDP1 no CPT	DT40 TDP1 CPT
COc1ccc(CN(Cc2ccccc2)C(=O)COC(C)=O)cc1COc1ccc(NC(C)=O)cc1	·	·	3%	?	?
C=CCOC(=O)C1=C(C)Nc2ncnn2C1c1cccs1 (stereo not given)	-41%	-3%	5%	-20%	-7%
CCn1c(SCC(=O)Nc2ccccc2F)nnc1-c1cnccn1	-1%	1%	1%	12%	8%
O=C(COC(=O)c1ccc[nH]c1=O)Nc1ccc(N2CCCCC2)cc1	·	·	1%	-15%	1%
O=C(Nc1nc2ccccc2n1CCN1CCOCC1)c1ccc(Cn2cc([N+](=O)[O-])cn2)o1	11µM*	?	4%	-21%	16µM*
CCN(CC)CC(=O)Nc1sc(C)cc1C(=O)c1ccc(C)cc1	3.2µM*	6.3µM*	4%	?	?
CCCC1CCC(c2ccc(C(=O)NN)cc2)CC1 (stereo not given)	?	?	5%	29µM*	29µM*
O=S(=O)(c1ccc(S(=O)(=O)N2CCN3CCCC3C2)cc1)N1CCCC1 (stereo not given)	-34%	-16%	-6%	3%	-14%
CCOC(=O)C1(CCOC)CCN(Cc2ccc(COC)o2)CC1	7%	-3%	·	-29%	0%
CCOc1ccc(C(=O)Nc2cc(-c3nc4ccccc4[nH]3)ccc2Cl)cc1[N+](=O)[O-]	-20%	-24%	·	23µM*	?
COc1ccc(-c2nc(CNS(=O)(=O)c3ccc(C)cc3)cs2)cc1	·	·	3%	?	?
COc1ncccc1-c1nnn(-c2ccc(C)cc2)n1	-3%	5%	8%	?	-6%
COc1ccc(CC(=O)NNS(=O)(=O)c2ccccc2[N+](=O)[O-])cc1OC	-1%	-5%	2%	-18%	7%
Cc1ccccc1NC(=O)CC(C)S(=O)(=O)c1ccc2c(c1)NC(=O)CO2 (stereo not given)	-6%	7%	-2%	8%	-14%
CCc1ccc(N(C(=O)c2ccoc2C)C(C(=O)NC2CCCC2)c2ccc(OC)cc2)cc1 (stereo not given)	26%	1%	5%	18µM*	23µM*
Cc1ccc(Cn2c(C(C)Nc3nc(-c4ccc(F)cc4)cs3)nc3cc(Cl)c(Cl)cc32)cc1 (stereo not given)	·	·	·	?	29µM*
NC(c1ccccc1)c1csc(NC(=O)Nc2ccc(OC(F)(F)F)cc2)n1 (stereo not given)	·	·	·	-107%	23µM*
Cc1ccc(-c2nc3ccc(C)cn3c2Cc2ccccc2C(F)(F)F)cc1	·	·	·	?	29µM*
COc1ccc(-c2csc(N(CCCN(C)C)C(=O)c3ccc(C)cc3)n2)cc1	1%	-8%	·	16µM*	?
NS(=O)(=O)c1ccc(CNc2nc(-c3cccnc3)nc3ccccc23)cc1	7%	0%	·	15µM*	?
COc1cccc(/C=C/C(=O)c2cccc([N+](=O)[O-])c2)c1	-101%	4.5µM*	4%	?	?
N#CC(c1ccccc1)C(CC(=NO)c1ccccc1)c1ccccc1 (stereo not given)	·	·	·	10µM*	23µM*
C=CCNC(=O)C(=O)Nc1ccc2c(c1)N(S(=O)(=O)c1cccs1)CCC2	·	·	-2%	23µM*	?

Screens deposited in PubChem by National Center for Advancing Translational Sciences (NCATS).
